Ten compounds from PubChem BioAssay (NCATS) can be followed below.

Results filed as inconclusive are left out. The source made the active and inactive calls. Unless noted, calls come from the whole dose curve; as a rule, active = well fitted curve in the direction sought with a large enough effect; inconclusive = small, poorly fitted or top-dose-only effect, or another doubt; inactive = no such curve, though single readings can be large; an effect the other way counts as inactive or inconclusive.

Experiment [1] in a line: High-throughput drug toxicity screening in the BPDCN cell line Cal-1 (AID 1224825; call rule not given here). Conditions: Cal-1 BPDCN cell viability, qHTS; at 45.8 µM (top of the series). The essentials: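 Percent activity derived from CellTiter-Glo luminescence, scaling DMSO to 100% and 9.2 uM final bortezomib to 0%. BPDCN Cal-1 cells (500/well, RPMI plus 10% FBS) incubated with compounds 48 hours at 37C before reading.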

Experiment [2] in a line: qHTS assay for measurement of the activity of small molecule inhibitors on Zika virus induced Caspase-3 activity in human iPSC derived neural progenitor cells (hNPCs) (AID 1224857). Note: % of control where 0% means no effect; nearly all actives have a fitted effect of over 65% in size. The essentials: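 Human iPSC-derived neural progenitor cells pretreated 1 hr with compounds, then infected with Zika virus (2 FFU/cell) for 6 hours at 37 C. Caspase-3/7 measured by Caspase-Glo luminescence; % inhibition calculated from induction scaled to uninfected (0%) and infected (100%) wells.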

Experiment [3] is described as follows: qHTS assay for measurement of the activity of small molecule inhibitors on Zika virus induced Caspase-3 activity in human astrocytoma cells (AID 1224859).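 Note: plate controls were ZIKV-infected untreated cells for no effect and uninfected cells for full effect.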 The method, boiled down: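 SNB-19 astrocytoma cells, 250/well, pretreated 1 h with compounds, then Zika virus at 2 FFU/cell for 6 h at 37 C; Caspase-Glo 3/7 luminescence after 30 min; percent inhibition normalised to uninfected and infected controls.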

A short description of experiment [4]: qHTS Screen of the MIPE 4.0 Collection Against Ewings Sarcoma (RDES) (AID 1259252). Note: nearly all actives have a fitted effect of over 35% in size. Note: potency is the fitted concentration of half-maximal effect. The method, boiled down: (§1)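 Cells plated in serum-containing RPMI (5% FBS) and treated with compound dilutions for 48 h. Readout luminescent viability; normalization relied on vehicle (no inhibition) and media-only columns (full inhibition).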
Experiment [5] is described as follows: qHTS Screen of the MIPE 4.0 Collection Against Ewings Sarcoma (TC32) (AID 1259256). Note: nearly all actives have a fitted effect of over 45% in size. Note: potency is the fitted concentration of half-maximal effect. The method, boiled down:
as §1

Experiment [6] is described as follows: qHTS assay to identify small molecule inhibitors of chordoma cells - UCH-1 (AID 1259355). Note: % is set by controls: 0 for no effect and ±100 for the full control effect; nearly all actives have a fitted effect of over 55% in size. The method, boiled down: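 800 cells/well, overnight attach; compounds pinned at 15 concs, then auranofin/camptothecin/doxorubicin/rubitecan/topotecan combo added; 48hr 37 C, 5% CO2; CellTiter-Glo, 30min RT, luminescence.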
A short description of experiment [7]: P-glycoprotein substrates identified in KB-8-5-11 adenocarcinoma cell line, qHTS therapeutic library screen (AID 1346987). Note: nearly all actives have a fitted effect of over 65% in size. Note: potency is the fitted concentration of half-maximal effect. The method, boiled down: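 Human cervical adenocarcinoma KB-8-5-11 cells, selected in colchicine to over-express P-gp and assayed without it, were exposed for 72 h to titrated compounds. An ATP-based luminescent viability signal gave AC50.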

Experiment [8] in a line: NS1 protein of Zika virus - qHTS assay to identify small molecule inhibitors in human HEK 293 cells (AID 1347053). Note: nearly all actives have a fitted effect of over 55% in size. Note: potency is the fitted concentration of half-maximal effect. The method, boiled down: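 Read-out is a two-antibody TR-FRET for ZIKV NS1, normalized between uninfected cells and infected cells. Compound added 1 h before MR766 infection at MOI 0.5; human HEK 293 cells incubated 24 h, 37 C.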
Experiment [9] is described as follows: qHTS Screen of the MIPE 4.0 Collection Against Ewings Sarcoma (EW8) (AID 1259255).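 For viability: 100% = DMSO-treated cells and 0% = medium-only wells without cells.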 Note: nearly all actives have a fitted effect of over 35% in size. Note: potency is the fitted concentration of half-maximal effect. The method, boiled down:
as §1

The nature of experiment [10]: qHTS Screen of the MIPE 4.0 Collection Against Ewings Sarcoma (TC71) (AID 1259253).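 Note: 100% = DMSO-treated cells and 0% = medium-only wells without cells; nearly all actives have a fitted effect of over 40% in size.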 The method, boiled down: as §1
Experiment [11] is described as follows: P-glycoprotein substrates identified in KB-3-1 adenocarcinoma cell line, qHTS therapeutic library screen (AID 1346986). Note: nearly all actives have a fitted effect of over 60% in size. The essentials: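 Dose-response cytotoxicity, KB-3-1 vs P-gp-high KB-8-5-11, no colchicine in assay medium. Read: CellTiter-Glo at 72 h.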
Experiment [12] in a line: Identifying Small Molecule Inhibitors of Pancreatic Cancer Stem Cells (SN12C, Adherent) (AID 1259358).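 Note: cell survival measured after 48 h of compound exposure.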 The essentials: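 Pre-formed 14-day tumor spheroids or adherent cells dosed and incubated 48 h, 37C, 5% CO2. Viability assessed by CellTiter-Glo.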
Experiment [13] in a line: Identifying Small Molecule Inhibitors of Pancreatic Cancer Stem Cells (Panc1, Adherent) (AID 1259362). Note: potency is the fitted concentration of half-maximal effect. Conditions: Potency: viability. The essentials:
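Viability is scored by CellTiter-Glo luminescence 48 h after dosing, expressed as percent activity against vehicle and no-cell references. Spheroid formats rely on cells cultured 14 days in stem cell media beforehand.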

On to `CN(C)[C@@H]1C(=O)C(C(N)=O)=C(O)[C@@]2(O)C(=O)C3=C(O)c4c(O)cccc4[C@@](C)(O)[C@H]3[C@H](O)[C@@H]12`, for which the viability (% of control) in experiment [1] came out at 100%. Also, the Potency entry in experiment [2], in experiment [3], in experiment [4], in experiment [5], in experiment [6] and in [7] was “inactive” each time. For the same compound, in [8], the Potency result was “inactive”.

For the compound `CCOP(=O)(OCC)C(C)NC(=O)N(CCCl)N=O` (configuration not stated), the viability (% of control) in experiment [1] stood at 103%. The Potency result in [2], in [3], in experiment [4], in experiment [9], in experiment [5] and in experiment [8] was “inactive” throughout.

For `CC(=O)O[C@@]12CO[C@H]1C[C@H](O)[C@@]1(C)C(=O)[C@H](O)C3=C(C)[C@@H](O)C[C@@](O)([C@@H](OC(=O)c4ccccc4)[C@@H]21)C3(C)C`, in [1], the viability (% of control) amounted to 20.6%. Besides, the Potency result in experiment [2] and in experiment [3] was “inactive” in each case. Further, the Potency in experiment [4] was 2350 nM (active); in experiment [9], 2350 nM (active); in experiment [7] it was 7430 nM (active).

In the case of `NC1=NC(=O)N2CC12` (configuration not stated), the viability (% of control) in experiment [1] is 7.57%. Further, the Potency result in experiment [2], in [3], in [4], in experiment [5], in experiment [6] and in experiment [7] was “inactive” each time. The Potency entry in [8] is “inactive”.

`C[C@@H]1O[C@@H](O[C@@H]2C=C3CC[C@@H]4[C@@H](CC[C@]5(C)[C@H](c6ccc(=O)oc6)CC[C@@]45O)[C@@]3(C)CC2)[C@H](O)[C@H](O)[C@H]1O`: the viability (% of control) in experiment [1] was determined as 3.76%. Also, the Potency entry in experiment [2] and in [3] was “inactive” throughout. Moreover, the Potency in experiment [4] was 41.8 nM (active); in experiment [9], 16.6 nM (active); in experiment [5], 23.5 nM (active); in experiment [7], 20.9 nM (active); in experiment [8], 11.8 nM (active).

In the case of `O=C(Oc1ccc([N+](=O)[O-])cc1)N1CCN(Cc2cccc(Oc3ccccc3)c2)CC1`, the viability (% of control) in experiment [1] is 54.4%. Besides, the Potency result in experiment [2], in [3], in experiment [4], in [9], in [5] and in experiment [7] was “inactive” each time. The Potency result in experiment [8] is “inactive”.

Take `O=[N+]([O-])c1ncc[nH]1`: the viability (% of control) in [1] turned out to be 122%. Moreover, the Potency result in experiment [2], in experiment [3], in experiment [4], in [10] and in experiment [8] was “inactive” throughout.

On to `CC(C)N(CCNC(=O)CN1CCCC1=O)C(C)C`, for which the viability (% of control) in [1] is 111%. For the same compound, the Potency result in experiment [2], in experiment [3], in [4], in experiment [5], in experiment [11] and in experiment [7] was “inactive” in each case. The Potency entry in experiment [8] was “inactive”.

For `C[C@@]12OC(=O)[C@]1([C@@H](O)[C@@H]1C=CCCC1)NC(=O)[C@H]2CCCl`, in experiment [1], the viability (% of control) amounted to 3.86%. Moreover, the Potency result in experiment [2] and in experiment [3] was “inactive” each time. Moreover, the Potency is 37.2 nM (active) in [4]; 26.4 nM (active) in experiment [9]; 41.8 nM (active) in experiment [5]; 148 nM (active) in [7]; 833 nM (active) in [8].

On to `Cc1nc(-c2ccc(-c3ccc(C(=O)N4CCc5cc6c(cc54)C4(CCN(C)CC4)CO6)cc3)c(C)c2)no1`, for which the viability (% of control) in experiment [1] is 126%. Besides, the Potency result in [2], in [3], in [4], in [9], in [5] and in [12] was “inactive” each time. The Potency result in experiment [7] and in experiment [8] was “inactive” each time. The Potency in experiment [13] was 16600 nM (active).
